Compound activity (PubChem)
D2 ag-1 – activates the human D2 dopamine receptor. P14416. HEK293 T-REx D2 cells, calcium flux agonist mode. hit rate 0.53% among 340,000. activation, % at 2 µM;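 active means activation over 3 SD above normal in the single-dose calcium agonist read, cut at about 30% in these data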; further: 0% is about no effect
Target sequence (P14416 whole entry, looked up): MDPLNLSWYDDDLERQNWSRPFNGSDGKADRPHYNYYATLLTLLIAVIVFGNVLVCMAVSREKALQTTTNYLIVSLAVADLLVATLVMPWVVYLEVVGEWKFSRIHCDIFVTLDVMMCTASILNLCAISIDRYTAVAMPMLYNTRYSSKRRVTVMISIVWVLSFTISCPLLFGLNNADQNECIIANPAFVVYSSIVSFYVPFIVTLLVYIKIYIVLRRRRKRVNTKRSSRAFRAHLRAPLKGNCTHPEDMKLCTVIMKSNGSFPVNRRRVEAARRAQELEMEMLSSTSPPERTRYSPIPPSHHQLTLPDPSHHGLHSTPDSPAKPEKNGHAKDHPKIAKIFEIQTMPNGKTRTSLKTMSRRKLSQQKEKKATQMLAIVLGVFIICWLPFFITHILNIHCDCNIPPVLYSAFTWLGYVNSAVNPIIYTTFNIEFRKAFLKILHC
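Agonism scored from kinetic calcium signal (1 read/sec, 180 s) following compound pin transfer, after a 10 s baseline. Cells: HEK293 Trex line expressing inducible D2 receptor coupled to calcium, dye-loaded after overnight culture at 30 C.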
D2 ag-2 – activates the human D2 dopamine receptor; AID 624465; DiscoveRx PathHunter D2 beta-arrestin, luminescence, 90 min; 100% = 57 uM dopamine signal; activation, % (no concentration beside the values); P14416; hit rate 0.084% among 360,000; in the data active means activation above about 40%; inconclusive means between about 15% and that limit
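DiscoveRx PathHunter D2 beta-arrestin cells (2,100/well) attached overnight, then compound-stimulated 90 min at 37 C in HBSS/10 mM HEPES/0.1% Tween-20 buffer; beta-galactosidase complementation read by luminescence after 1 h at ambient temperature. Dopamine 57 uM final (EC100) as control.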
D2 PAM-1 – positively modulates the human D2 dopamine receptor allosterically; potentiation, % at 10 µM; HEK293 T-REx D2, calcium flux, EC20 dopamine potentiation; hit rate 0.34% among 340,000; P14416;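 active means potentiation over 3 SD above the plate norm, cut at about 30% in these data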; further: 0% is about no effect
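Using a no-wash calcium dye in inducible, force-coupled HEK293 Trex cells expressing D2, we tracked fluorescence each second for 180 s after compound, then for 180 s after EC20 dopamine to detect augmented signalling.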
D2 antagonist – antagonists of human D2 dopamine receptor | P14416 | HEK293 TREx D2 cells, calcium flux, dopamine EC80 | inhibition, % at 10 µM | hit rate 2% among 340,000 | AID 485344; in the data active means inhibition above about 30%; inactive means below that, where a call was filed; further: 0% is about no effect
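HEK293 T-REx D2 cells, tet-induced, calcium dye no-wash. Cpd pintool add, 180 s kinetic, then EC80 DA, 180 s kinetic. Ca flux read.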
D2 PAM-2 – human D2 receptor positive allosteric modulation; P14416; DiscoveRx D2 beta-arrestin cells, luminescence, 90 min; 100% = 57 uM dopamine signal; potentiation, % (concentration not given with the values); hit rate 0.23% among 360,000; AID 624464; in the data active means potentiation above about 50%; inconclusive means mostly about 30% to 49%
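PathHunter beta-arrestin assay in DiscoveRx D2 cells. Compounds were added with an EC20 of dopamine (50 nM final) for 90 min at 37 deg C. Luminescence was read 1 h after detection reagent, with 57 uM dopamine as the EC100 control.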
Active calls of the source: *; u = inconclusive; x = not tested or not shown. Compounds with a hit are over-represented: about 2.4% of the library has one in this group of screens.

SMILES | D2 ag-1 | D2 ag-2 | D2 PAM-1 | D2 antagonist | D2 PAM-2
O=C(CSc1nc2c(c(=O)[nH]1)CCC2)Nc1cccc(O)c1 | -1 | x | 0 | x | x
CN(C)S(=O)(=O)c1cccc(NC(=S)NCCc2ccccn2)c1 | 1 | -3 | -9 | 24 | -11
Cc1nn(-c2ccccc2)c(OC(=O)c2cccc(Br)c2)c1S(=O)(=O)c1ccccc1 | 0 | x | -3 | x | x
CCCCCc1c(C)nc(N2CCc3ccccc3C2)[nH]c1=O | -2 | -4 | -14 | 32* | -16
Cc1ccc(NC(=O)CCc2c(C)nc3nc(C)nn3c2C)c(Cl)c1 | 0 | x | 12 | x | x
CS(=O)(=O)c1nc(-c2cccs2)cc(C(F)(F)F)n1 | 2 | x | 1 | 9 | x
Cc1cn2c(=O)cc(COC(=O)c3ccc(NC(=O)c4ccc(C(C)(C)C)cc4)cc3)nc2s1 | 2 | x | 1 | x | x
CCC(C)(C)NC(=O)CN(C(=O)CCC(=O)Nc1nccs1)c1ccc2c(c1)OCCO2 | -2 | -2 | 31* | 1 | -6
C[C@@H]1C2CC(C/C2=N\NC(=O)c2ccncc2)C1(C)C (stereo partly specified) | 0 | -3 | 2 | 36* | -5
Cc1cc(C)cc(Nc2cc(-c3ccccc3)nc(C)n2)c1 | 2 | x | 2 | x | x
CCN(CC)CCNC(=O)C(=O)NCC(c1ccc2c(c1)OCO2)N1CCOCC1 (stereo unspecified) | 0 | x | 6 | x | x
CN1CCC(=C2c3ccccc3C=Cc3ccccc32)CC1 | 3 | -5 | -28 | 77* | 11
COCCN1CC(O)=C(c2nc3ccccc3c(=O)[nH]2)C1=N | 0 | -1 | 16 | 38* | -1
COc1ccccc1N1CCN(C2CCN(C(=O)COc3ccccc3)CC2)CC1 | 27 | 1 | -22 | 90* | -32
Cn1nnc2cc(C(=O)N3CCC(c4ccccc4)C3)ccc21 (stereo unspecified) | 2 | -2 | 103* | 11 | -20
Cc1ccc(C(C)C)c(OCCNCc2ccccc2)c1 | -2 | 11 | -19 | 67* | -5
COc1ccc(CC(=O)Nc2ccccc2C(=O)N2CCOCC2)cc1 | 0 | 0 | -7 | 44* | -7
Cc1cccc(C)c1OCc1n[nH]c(=S)n1-c1ccccc1 | 1 | 9 | 0 | -11 | -6
COc1cccc(-c2nc(S(=O)(=O)c3ccc(C)cc3)c(N3CCCCC3)o2)c1 | 0 | x | 10 | x | x
CC(C)(C)c1ccc(Oc2ccc(NC(=O)CCC(=O)OCC(=O)c3ccccc3)cc2)cc1 | 6 | x | -4 | x | x
CN(C)c1ccc(-c2ccnc3c2CC(C)(C(=O)NCCC(F)(F)F)O3)cc1 (stereo unspecified) | x | -2 | x | x | -10
CCOc1nc(C)ccc1-c1noc(-c2ccccn2)n1 | 2 | -1 | 12 | -8 | -20
Cc1cc2nc(/C(C#N)=C/c3ccncc3)[nH]c2cc1C | 2 | 2 | -9 | 36* | -12
Cc1ccc(NC(=O)Cn2c(=O)n(CCCS(=O)(=O)C3CCCCC3)c(=O)c3ccccc32)cc1F | 0 | x | -12 | x | x
COCCn1c(C)cc(O)c(C(c2ccccc2Cl)N2CCCCC2)c1=O (stereo unspecified) | 0 | x | -3 | x | x
SMILES | D2 ag-1 | D2 ag-2 | D2 PAM-1 | D2 antagonist | D2 PAM-2
O=C(NCCc1ccc(O)c(O)c1)C1COc2ccccc2O1 (stereo unspecified) | 1 | 41* | 12 | -5 | 1
Cc1ccc(Sc2ccc(CN3CCCC3)cc2[N+](=O)[O-])cc1 | 1 | 1 | -15 | 36* | -12
NC(=O)c1ccc(N2CCN(c3ccccc3O)CC2)c([N+](=O)[O-])c1 | -1 | 6 | 17 | -17 | 4
O=C1C(Cl)=C(NCCN2CCOCC2)C(=O)c2ccccc21 | 1 | 5 | -7 | 36* | 11
CCN(CC)S(=O)(=O)c1cc(C(=O)OCC(=O)NC2CCCc3ccccc32)ccc1C (stereo unspecified) | 0 | -3 | 4 | 37* | -17
COc1ccc(C(=O)Nc2ccccc2N2CCOCC2)cc1[N+](=O)[O-] | 2 | -2 | 10 | 1 | -10
Cc1cc(C)n(CCNC(=O)c2ccco2)n1 | 0 | -1 | 31* | -11 | 1
Cc1cc(Oc2ccc(C#N)cc2)nc(NCc2ccccc2)n1 | 1 | -1 | 28 | 42* | -5
CCc1ccc(N=c2c([N+](=O)[O-])nn(-c3ccccc3)n2O)cc1 | 1 | 13 | 4 | 8 | 90*
CN1CCN(c2oc(-c3ccccc3)nc2S(=O)(=O)c2ccc(Br)cc2)CC1 | 0 | -4 | -25 | 31* | -28
CCN(CC)c1ccc(NC(=O)CN2C(=O)c3cccnc3Sc3ccccc32)c(C)c1 | x | x | -13 | x | x
CCCCn1c(N)c(N(CCOC)C(=O)c2cc(-c3ccccc3Cl)nc3ccccc23)c(=O)[nH]c1=O | -1 | 3 | -3 | -4 | -6
COc1cc(NS(=O)(=O)c2ccc(NC(=O)/C(=C\c3ccccc3OC)NC(=O)c3ccccc3)cc2)nc(OC)n1 | 0 | 0 | 1 | 32* | 2
COc1ccc(Cl)cc1NC(=O)NCC1CCN(C(=O)OC(C)(C)C)CC1 | -1 | -8 | -33 | 95* | -16
Cc1cccc(-n2c(O)c(C=NC3CCS(=O)(=O)C3)c3ccccc3c2=O)c1C (stereo unspecified) | 0 | -2 | 0 | -4 | -6
C1=C(c2ccccc2)CCN(c2ncnc3nc[nH]c23)C1 | 0 | 2 | 4 | -13 | -3
COc1ccc(-n2nc([N+](=O)[O-])c(=NC3CCN(Cc4ccccc4)CC3)n2O)cc1 | 0 | u | -49 | 71* | 16
O=S(=O)([O-])CCC[n+]1c(/C=C\Nc2ccccc2)oc2ccc(-c3ccccc3)cc21 | 52* | x | 11 | -3 | x
C=CCNC(=S)NNC(=O)C(CCC(C)C)CC(C)O (stereo unspecified) | 0 | 2 | -12 | 45* | 2
CC(C)(C)NC(=O)C(c1ccco1)N(C(=O)c1csnn1)c1ccccc1 (stereo unspecified) | -1 | -2 | 36* | 0 | -7
COc1ccc(C2(NC(C)=O)CCN(C(=O)c3ccco3)CC2)cc1 | 0 | -6 | 9 | 33* | -8
Cc1cccc([N+](=O)[O-])c1NC(=O)COC(=O)C1CC2CCCC(C1)C2=O (stereo unspecified) | 0 | -5 | -3 | 7 | -64
C=CCc1cccc(/C=N/NC(=O)CCCNc2ccc(C)cc2)c1O | -1 | -4 | -15 | -18 | -27
O=C(NC1CCN(Cc2ccccc2)CC1)c1cccc(S(=O)(=O)Nc2ccc(Br)cc2)c1 | 1 | 3 | -17 | 34* | -32
COc1ccc(OC)c2sc(N3CCN(C(=O)C(C)(C)C)CC3)nc12 | 0 | x | -7 | x | x
COc1ccc(C(=O)O)c(OC)n1 | -2 | -6 | -7 | 30* | -5
CCCOC(=O)Nc1nnc(CCC)s1 | 1 | -2 | -15 | 44* | -8
COc1cccc(N2CCN(C(=O)Cn3ncc4c(=O)oc5ccccc5c43)CC2)c1 | 0 | x | -5 | x | x
Cc1cc(C)c(C)c(S(=O)(=O)N[C@@H](C)C(=O)OCC(N)=O)c1C | 1 | -6 | 5 | 7 | -17
